Lamin A splicing – qHTS Assay for Modulators of Lamin A Splicing | HeLa LMNA splicing GFP/RFP minigene ratio, 48 h | Potency, µM (highest dose often 46.1 µM), inactives show at the top dose ratio change, negative = inhibition, hits mostly inhibitors | 200,000 tested, 0.01% active; active means well fitted inhibition curve with a large enough effect in the signal ratio, with a control signal flat, not every such curve was filed as active; inconclusive means small, poorly fitted or top-dose-only effect, or effect the other way, or a change in a side signal; the % refers to the signal ratio; further: potency means the concentration at half of the fitted maximal effect; on the % scale 0 is the no-effect control and ±100 the full control effect
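Read-out is the ratio of GFP to DsRed2 object intensity, acquired by 488 nm laser-scanning cytometry on HeLa lamin A-EGFP minigene reporter cells. Compound incubation 48 hrs at 37 °C in Opti-MEM with 2% FBS; DMSO 0.5% final.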
Sfp inh – qHTS Assay for Inhibitors of Bacillus subtilis Sfp phosphopantetheinyl transferase (PPTase); 310,000 tested, 3.5% active; Biochemical Sfp PPTase activity, qHTS; Potency, µM, inactives show largest response in the series, negative = inhibition, hits mostly inhibitors; 4'-phosphopantetheinyl transferase ffp (Bacillus subtilis), Q9F4F7;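 further: the enzyme is Sfp with the accession as filed and its product quenches rhodamine fluorescence; potency means the concentration at half of the fitted maximal effect; 0% = enzyme reaction without inhibitor and -100% = no enzyme wells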
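After 15 min at room temperature with compound, 15 nM Sfp received 5 uM rhodamine-CoA plus 12.5 uM BHQ-2-ybbR (50 mM Hepes pH 7.6, 10 mM MgCl2). Rate came from the fluorescence difference over 30 min, ex 525/em 598 nm.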
ALDH1A1 inh – qHTS Assay for Inhibitors of Aldehyde Dehydrogenase 1 (ALDH1A1); Potency, µM (series often up to 75.3 µM), for inactives: at the highest dose activity, negative = inhibition, hits mostly inhibitors; 220,000 tested, 7.3% active; Purified ALDH1A1, NADH fluorescence, propionaldehyde substrate; AID 1030, 2008; active means well fitted inhibition curve with a large enough effect, not every such curve was filed as active; inconclusive means small, poorly fitted or top-dose-only effect, or another doubt; inactive means no such curve, though single readings can be large or run the other way;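 further: potency means the concentration at half of the fitted maximal effect; plate controls were no enzyme wells and a reference inhibitor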
Target sequence (P00352 whole entry, looked up): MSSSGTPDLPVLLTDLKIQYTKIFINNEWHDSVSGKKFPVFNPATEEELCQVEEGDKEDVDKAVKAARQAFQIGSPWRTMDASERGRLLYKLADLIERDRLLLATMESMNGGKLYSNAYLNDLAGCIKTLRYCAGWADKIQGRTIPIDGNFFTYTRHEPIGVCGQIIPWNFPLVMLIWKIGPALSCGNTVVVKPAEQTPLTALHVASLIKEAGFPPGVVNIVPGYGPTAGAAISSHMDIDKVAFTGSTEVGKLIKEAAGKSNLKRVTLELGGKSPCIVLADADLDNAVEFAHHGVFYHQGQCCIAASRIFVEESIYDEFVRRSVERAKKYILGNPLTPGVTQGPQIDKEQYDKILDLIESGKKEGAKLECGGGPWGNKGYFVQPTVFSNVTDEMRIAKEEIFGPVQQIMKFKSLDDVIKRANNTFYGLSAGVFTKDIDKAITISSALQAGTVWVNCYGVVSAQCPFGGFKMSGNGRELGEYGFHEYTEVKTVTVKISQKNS
G9a inh – qHTS Assay for Inhibitors of Histone Lysine Methyltransferase G9a; Histone-lysine N-methyltransferase EHMT2 (Homo sapiens), Q96KQ7; G9a H3K9 monomethylation, AlphaScreen, 2 h; Potency, µM (titrated, usually from 102 µM), inactives show at the highest dose activity, negative = inhibition, usual class: inhibitors; 350,000 tested, 8.8% active; further: potency means the concentration at half of the fitted maximal effect; on the % scale 0 is the no-effect control and ±100 the full control effect; nearly all actives have a fitted effect of over 75% in size
Target sequence (Q96KQ7 913-1193 limits assumed): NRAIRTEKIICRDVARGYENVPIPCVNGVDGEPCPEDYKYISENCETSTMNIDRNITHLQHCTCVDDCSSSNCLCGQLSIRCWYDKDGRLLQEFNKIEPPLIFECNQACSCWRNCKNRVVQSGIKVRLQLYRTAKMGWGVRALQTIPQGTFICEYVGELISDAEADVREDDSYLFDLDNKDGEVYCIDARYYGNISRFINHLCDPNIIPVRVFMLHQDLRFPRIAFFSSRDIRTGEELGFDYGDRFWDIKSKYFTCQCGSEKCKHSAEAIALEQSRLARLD
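G9a (20 nM) preincubated 15 min RT with compounds, then 500 nM biotinylated H3K9 peptide and 20 uM SAM added; 2 h RT reaction. Monomethyl-H3K9 product detected by AlphaScreen with anti-H3K9me1 antibody, streptavidin donor and anti-rabbit IgG acceptor beads.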
miR-21 act – qHTS Assay for Modulators of miRNAs and/orActivators of miR-21; HeLa miR-21 FLuc reporter, luciferase, 48 h; Potency, µM (series often up to 38.3 µM), for the others: at the top dose activity change, positive = activation, hits mostly activators; 340,000 tested, under 10 active; AID 2288, 2010;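 further: % of control where 0% means no effect; miR-21 action dims this reporter so a rising signal means less miR-21 action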
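HeLa cells stably expressing CMV-driven firefly luciferase with a downstream miR-21 binding sequence, endogenously expressing miR-21, were treated with titrations (up to about 40uM final) for 48 hours at 37 degree Celsius. Luciferase luminescence was read after lysis.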
KDM4E inh – qHTS Assay for Inhibitors of Human Jumonji Domain Containing 2E (JMJD2E) | 230,000 tested, 1.6% active | AID 2147, 2009 | JMJD2E catalytic domain, FDH-coupled NADH fluorescence (FDH is formaldehyde dehydrogenase) | Lysine-specific demethylase 4E (Homo sapiens), B2RXH2 | Potency, µM (highest dose often 57.1 µM), without a hit: top-dose activity change, negative = inhibition, actives largely listed as inhibitors; active means well fitted inhibition curve with a large enough effect, not every such curve was filed as active; inconclusive means small, poorly fitted or top-dose-only effect, or another doubt; inactive means no such curve, though single readings can be large or run the other way;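 further: potency means the concentration at half of the fitted maximal effect; 0% = wells with enzyme and -100% = buffer wells without enzyme; nearly all actives have a fitted effect of over 50% in size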
Starred values were filed as active, the others as inactive; ? = inconclusive; . = no result shown; [ ] = remark or other dose. A selection: hits, their analogues and other compounds. The true share with any hit is near 13%. Unless noted, the call rests on the fitted dose curve; in most records, active means well fitted curve in the direction sought with a large enough effect; inconclusive means small, poorly fitted or top-dose-only effect, or another doubt; inactive means no such curve, though single readings can be large; an effect the other way counts as inactive or inconclusive.

SMILES	Lamin A splicing	Sfp inh	ALDH1A1 inh	G9a inh	miR-21 act	KDM4E inh
COc1cc(CNn2cn[nH]c2=S)cc(Br)c1OCc1ccccc1F	.	-16%	-7%	10µM*	2%	-8%
Clc1ccc(-c2csc(N/N=C/c3ccco3)n2)cc1	.	?	.	.	-47%	-13%
COC(=O)[C@@]1(Cc2ccc(OC)cc2)[C@H]2c3cc(C(=O)N4CCCC4)n(CCO)c3C[C@H]2CN1C(=O)c1ccccc1	7%	-6%	2%	50µM*	-3%	-1%
NC(=O)C1(N2CCCCC2)CCN(CC(=O)Nc2ccccc2-c2ccccc2)CC1	-10%	10%	4µM*	-21%[12.7 µM]	-3%	6%
Cc1ccc(-n2c(C)cc(C(=O)OCC(=O)N(CC(C)C)C3CCS(=O)(=O)C3)c2C)cc1 (stereo unspecified)	?	4%	?	?	-12%	6%
C#CCOCCOCCOCCNc1nc(N2CCN(C(=O)[C@H](Cc3ccc(O)cc3)n3cc([C@@H](N)C(C)CC)nn3)CC2)nc(N2CCN(C(=O)[C@H](Cc3cc4ccccc4[nH]3)n3cc([C@@H](N)CC(C)C)nn3)CC2)n1 (stereo partly specified)	.	50µM*	-9%	?	3%	?
CC1CCC2(CC1)Nc1ccccc1C(=O)N2c1ccccc1 (stereo unspecified)	-3%	10%	?	71µM*	-46%	?
CC(=O)Nc1ccc(/C=N/Nc2nc3ccccc3[nH]2)cc1	-22%	10µM*	-3%	-35%	-3%	-7%
Nc1c2c(nc3cccc(Cl)c13)N(c1ccccc1)CC2	.	9%	.	18%	-3%	.
O=C(O)[C@H]1CCCC[C@H]1C(=O)Nc1ccc(S(=O)(=O)N2CCOCC2)cc1	.	14%	.	-8%	0%	.
CCOC(=O)c1c(C)oc2nc(C)nc(NC(C)c3ccccc3)c12 (stereo unspecified)	0%[46 µM]	.	.	-19%[59 µM]	-2%	.
Cc1nc(NC(=O)c2ccccc2)sc1-c1csc(NCc2ccco2)n1	28%	18µM*	?	?	-8%	-15%
CN(C)S(=O)(=O)Oc1cccc(C(=O)Nc2ccc(Cl)cc2)c1	-19%	21%	16µM*	43%	15%	1%
COc1ccc(C2=C(N3CCN(c4cc(Cl)ccc4C)CC3)c3ccccc3C2=O)cc1	.	.	.	3.5µM*	-4%	.
COc1ccc(C(=O)OC(C)CN2CCOCC2)cc1 (stereo unspecified)	.	15%	.	-1%	-15%	.
Cc1ccc(-c2nc(CNC(=O)c3ccco3)cs2)cc1	.	-4%	.	50µM*	-24%	.
Cc1cc(-c2n[nH]c(=S)n2Cc2ccco2)n(C)n1	-7%	50µM*	?	8.9µM*	-3%	?
COc1ccccc1C(=O)NCc1n[nH]c(=S)n1Cc1ccccc1	.	12%	?	?	2%	-2%
C[C@@]12CCC(=O)C[C@@H]1CC(=O)[C@H]1[C@H]3CCC[C@]3(C)C(=O)C[C@@H]12 (tested in a mixture with another compound)	?	9%	19%[20.9 µM]	13%[21.5 µM]	.	-1%[25.5 µM]
C[C@H](NC(=O)[C@@H]1Cc2ccccc2CN1C(=O)OC(C)(C)C)C(=O)NC1CCCCC1	.	2%	.	10%	0%	.
CC(C)C(NC(=O)c1c(F)cccc1F)C(=O)NCCc1ccc(S(N)(=O)=O)cc1 (stereo unspecified)	.	6%	.	9%	-2%	.
COc1ccc(CNC(=O)C/C(C)=N/NC(=O)c2ccc(OC)cc2OC)cc1	.	6%	.	34%	-17%	.
COc1ccccc1C(=O)Nc1nnc(SCc2cc(=O)n3ccc(C)cc3n2)s1	-2%[46 µM]	.	.	0%[59 µM]	-19%	.
CCC(C)NC(=O)c1c(N)n(/N=C/c2cccnc2)c2nc3ccccc3nc12 (stereo unspecified)	0%	?	?	56%	-4%	?
COc1ccc(C(=O)NCC(c2ccc3c(c2)OCO3)N2CCOCC2)cc1OC (stereo unspecified)	-12%[46 µM]	.	.	10%[59 µM]	-12%	.
SMILES	Lamin A splicing	Sfp inh	ALDH1A1 inh	G9a inh	miR-21 act	KDM4E inh
Cc1ccnc(NC(c2ccncc2)c2c(C)[nH]c3ccccc23)c1 (stereo unspecified)	-16%	-7%	?	10µM*	0%	?
Cc1nc2ncccn2c1-c1csc(Nc2ccc(O)cc2)n1	-4%[46 µM]	?	-7%	11µM*	-8%	?
O=C(CSc1c2c(nc3cc(Cl)ccc13)CCCC2)N1CCN(c2ccccc2)CC1	.	.	.	1%[59 µM]	?	.
Cc1ccc(C)c(NC(=O)CSc2nnc(CSc3nc(C)cc(C)n3)n2Cc2ccco2)c1	1%	45µM*	6%	?	-1%	3%
Cc1ccc(Nc2c([N+](=O)[O-])c(=O)n(C)c3ccccc23)cc1C	-21%	-29%	8.9µM*	-37%[12.7 µM]	4%	6%
COc1ccc(NC(=O)CC2Sc3ncnn3C2=O)cc1 (stereo unspecified)	-24%	45µM*	0.4µM*	1.4µM*	-7%	2µM*
O=C1c2ccccc2NC(c2ccccc2O)N1O (stereo unspecified)	.	-4%	.	23%	-3%	.
Cc1ccc(OCC(=O)Nc2c(C)ccc3nsnc23)cc1	.	6%	.	.	0%	.
CCOC(=O)C1CCCN(C(=O)CCc2nc3sc4c(c3c(=O)[nH]2)CCCC4)C1 (stereo unspecified)	.	.	.	14%[2.33 µM]	.	.
CC(C)(C)c1ccccc1NC(=O)NC1CCN(Cc2c(F)cccc2Cl)CC1	.	-13%	-1%	7%	-3%	?
O=C(CC(c1ccc(F)cc1)c1ccco1)Nc1nccs1 (stereo unspecified)	?	-6%	?	28µM*	12%	-2%
CCCCc1cc(=O)oc2cc(O)ccc12	.	-18%	?	20%[59 µM]	-16%	-3%
COc1ccc(Cc2nnc(SC(C)C(=O)Nc3ccc(F)cc3Cl)o2)cc1 (stereo unspecified)	.	.	.	-4%	.	.
CN(C)c1ccc(-c2cncnc2NCCN2CCOCC2)cc1	?	79µM*	-14%	-2%[0.501 µM]	.	.
COc1ccc(-c2nc3cc(C)ccn3c2NC(=O)c2cccc(F)c2)cc1	.	.	.	2%[59 µM]	0%	.
O=C(Nc1ccc(N2CCCC2)cc1)c1ccccc1[N+](=O)[O-]	.	21%	.	13µM*	-13%	.
O=C(NNc1cccc(Cl)c1)c1cccnc1Cl	8%	-2%	-5%	10µM*	-10%	0%
CC(C)n1c(-c2ccc(N(C)C)cc2)nc2ccccc21	?	-2%	?	40µM*	-46%	?
COCC(C)NC(=O)c1ccc2nc(-c3ccccc3)c(-c3ccccc3)nc2c1 (stereo unspecified)	.	-9%	.	.	9%	.
O=C1CC(=O)N(CCc2ccccc2)C(=O)N1CCc1ccccc1	-5%	?	-12%	-29%[59 µM]	-2%	-12%
Cc1noc(NS(=O)(=O)c2ccc(NC(=O)CSc3nc4c(cc3C#N)CCCCC4)cc2)c1C	11%	-6%	-4%	79µM*	-8%	0%

High-throughput results as filed in PubChem BioAssay.
